Many of the other results were omitted from the sample, so hits are more common in it than they were.
FXIIa inh mix = human factor XIIa inhibitors, primary screen, biochemical, pooled compound mixtures, fluorogenic substrate. inhibition, % at 5 µM. Coagulation factor XII (Homo sapiens), P00748. purified FXIIa. 62,000 tested, 0.2% active;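 further: 0% = enzyme without compound and 100% = no enzyme blank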
TNAP act mid DEA = human TNAP enzyme activators, primary screen, biochemical, luminescent, intermediate phosphate acceptor level. purified TNAP, CDP-star luminescence, 100 mM DEA, 30 min; stronger effect = higher value; scale: 0 levamisole-inhibited, 1 vehicle-only enzyme. Alkaline phosphatase, tissue-nonspecific isozyme (Homo sapiens), P05186. activation factor at 20 µM. 64,000 tested, under 10 active;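 active means activation factor of at least 2 at 20 µM, relative to controls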
FXIa mix inh = FXIa protease inhibitors in compound pools, primary screen, biochemical, 10-compound mixtures; Coagulation factor XI (Homo sapiens), P03951; purified FXIa, fluorogenic substrate, pooled mixtures; 62,000 tested, 0.19% active; AID 680, 2007; inhibition, % at 5 µM;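 further: each value is inhibition by a whole ten-compound pool holding the compound; 0% = enzyme with no mixture and 100% = wells lacking enzyme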
D1 allo mod = D1 CRE-luciferase signal change, two-sided – cell-based, HEK293 D1, dopamine EC30, D1 allosteric modulator project, primary screen; dopamine EC30 potentiation; actives deviate in either direction; AID 641, 2007; B-score at 10 µM; 58,000 tested, 5.9% active; D(1A) dopamine receptor (Homo sapiens), P21728;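 active means luminescence count or its row- and column-corrected plate score outside the 99.7% band of the plate's sample wells, on either side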
Target sequence (P21728 whole entry, looked up): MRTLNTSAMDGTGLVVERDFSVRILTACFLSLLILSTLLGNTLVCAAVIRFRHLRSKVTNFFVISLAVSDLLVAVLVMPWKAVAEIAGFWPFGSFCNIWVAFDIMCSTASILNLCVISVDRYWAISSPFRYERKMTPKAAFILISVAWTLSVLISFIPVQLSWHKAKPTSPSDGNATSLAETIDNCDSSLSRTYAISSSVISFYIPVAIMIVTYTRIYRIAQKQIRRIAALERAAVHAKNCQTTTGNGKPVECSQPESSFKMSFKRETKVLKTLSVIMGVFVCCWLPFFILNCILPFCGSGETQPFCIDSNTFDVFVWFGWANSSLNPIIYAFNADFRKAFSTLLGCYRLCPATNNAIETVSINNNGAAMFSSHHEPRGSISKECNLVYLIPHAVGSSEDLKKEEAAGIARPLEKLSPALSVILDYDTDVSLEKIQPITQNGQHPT
HePTP inh = inhibitors of human HePTP phosphatase, primary screen, biochemical, absorbance, leukemia target; Tyrosine-protein phosphatase non-receptor type 7 (Homo sapiens), P35236; recombinant HePTP phosphatase activity, OD absorbance; inhibition, % at 20 µM; 110,000 tested, 0.64% active; in the data active means inhibition above about 50%;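 further: plate controls were vehicle for no effect and reference inhibitor for full effect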
Calb biofilm kill = clotrimazole potentiators killing Candida biofilms, primary screen, with clotrimazole, Alamar Blue; C. albicans biofilm + clotrimazole; inhibition, % at 6 µM; 85,000 tested, 0.14% active;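 active means inhibition above 20%; inactive means inhibition below 20%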;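 further: preformed 24 hr biofilms exposed to compound for 48 hr; 0% = biofilm without compound and 100% = blank killed by clotrimazole plus chlorhexidine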
An asterisk follows results filed as active; . = no result shown. Unless noted, no stated cut-off is given here; in the data, active means inhibition above about 20% (passing the limit was not always enough); inactive means the rest.

SMILES | FXIIa inh mix | TNAP act mid DEA | FXIa mix inh | D1 allo mod | HePTP inh | Calb biofilm kill
CCOC(=O)c1oc2ccccc2c1NC(=O)COc1cccc(OC)c1 | 3 | 1 | 2 | . | -13 | 9
Cc1ccccc1NC(=O)/C(=C/c1ccco1)c1ccccc1 | . | . | . | . | . | 3
O=C(Nc1cccc([N+](=O)[O-])c1)c1cc(-c2ccco2)nc2ccccc12 | . | . | . | . | 103* | .
C=CCn1c(C)cc(C(=O)COc2ncnc3sccc23)c1C | 4 | 0.9 | 4 | -4.5* | 5 | 10
O=C(Nc1cc(Cl)ccc1O)c1ccc([N+](=O)[O-])cc1 | . | . | . | . | 5 | .
Cn1c(N)c(C#N)c2c(c1=S)COC(C)(C)C2 | . | . | . | . | . | 2
Cc1cc(C)c2nc3s/c(=C/c4cccn4-c4ccc([N+](=O)[O-])cc4)c(=O)n3c2c1 | . | . | . | . | 85* | .
O=C(NC1CCCCC1)c1c(F)cccc1F | . | . | . | . | 7 | .
O=C1C(Cl)=CC(=NSc2nc3ccccc3s2)C=C1Cl | . | . | . | . | 68* | .
Cc1ccc(-c2[nH]nc3c2C(c2cccnc2)C(C#N)=C(N)O3)cc1 (stereo unspecified) | 9 | 0.9 | 2 | 14* | -1 | 4
CS(=O)(=O)N1CCN(c2nc3ccccc3s2)CC1 | -16 | 1 | 0 | -0.7 | 0 | 6
CCOc1cc(OCC)cc(C(=O)Nc2ccc(I)cc2Cl)c1 | . | . | . | . | 4 | .
C=CCSc1nncn1/N=C/c1ccc(OC)cc1 | 8 | 0.8 | 3 | -0.17 | -8 | 5
CC(C)CNc1nc(-c2ccc(Cl)cc2)nc2ccccc12 | . | . | . | . | -8 | .
Cc1cc(C(=O)N=Nc2c(O)n(Cc3ccccc3)c3ccc(Br)cc23)n[nH]1 | . | . | . | . | 2 | .
Cc1cc(C)c(C(=O)/C=C/c2ccc(-c3ccccc3)o2)cc1C | . | . | . | . | 4 | .
COc1ccc(CCN(C)C(=O)N2CCOCC2)cc1OC | 5 | 0.9 | -38 | 0.0082 | 8 | 5
c1cncc(-c2nc(-c3cccs3)cs2)c1 | 2 | 0.8 | 1 | . | 15 | 4
CCOC(=O)Nc1sc2c(c1C(N)=O)CCC(C)C2 (stereo unspecified) | . | . | . | . | 103* | .
O=C1C2=C(Nc3ccccc3SC2c2ccc([N+](=O)[O-])cc2)c2ccccc21 (stereo unspecified) | . | . | . | . | -19 | .
Cc1cc(/C=c2/sc3nc4ccccc4n3c2=O)c(C)n1-c1ccccn1 | -3 | 0.9 | 7 | -6.8* | 12 | 6
Cc1ccc(C)n1-c1ccc(O)c(C(=O)O)c1 | . | . | . | . | 104* | .
CCc1c(C)nc2c(Cl)cccc2c1SCC(=O)O | . | . | . | . | -16 | .
COC(=O)c1ccc(C(=O)OC)c(NC(=O)CN2C(=O)c3ccccc3C2=O)c1 | . | . | . | . | -3 | .
O=C1OC(c2ccc(-c3ccccc3)cc2)c2ccccc21 (stereo unspecified) | . | . | . | . | 105* | .
SMILES | FXIIa inh mix | TNAP act mid DEA | FXIa mix inh | D1 allo mod | HePTP inh | Calb biofilm kill
CCOC(=O)c1sc(NC(=O)C(CC)Sc2nnc3c4ccccc4n(CC)c3n2)nc1C (stereo unspecified) | -1 | 1 | 6 | 4.2* | 2 | 1
CCN(CC)c1ccc2cc(-c3nc4ccccc4[nH]3)c(=O)oc2c1 | 7 | 1.4 | -8 | -3.6* | 2 | 4
O=C(/C=C/c1ccc(Cl)cc1Cl)Nc1nn[nH]n1 | . | . | . | . | 87* | .
CCCCn1c(SCC(=O)NC(C)(C)C)nnc1-c1ccco1 | 21* | 0.8 | 3 | 0.9 | 5 | .
O=C(CCNc1cccc(C(F)(F)F)c1)c1cccs1 | . | . | . | . | 1 | .
O=C(NC(=S)Nc1cc([N+](=O)[O-])cc(Cl)c1O)c1cccnc1 | . | . | . | . | 103* | .
CCN(CC)C(=O)C(=O)N/N=C/c1ccc2c(c1)OCO2 | . | . | . | . | 3 | .
COc1ccc(CCNS(=O)(=O)c2cccc(C)c2)cc1OC | . | . | . | . | . | 1
Cc1ccc(NCc2nc3ccccc3n2C)cc1 | -6 | 0.9 | 3 | -4.1* | 10 | 7

Screening results (PubChem BioAssay)
